Assay results from PubChem BioAssay AID1159580 (chemical genetic matrix, 2015).
The whole screen tested about 5,500 compounds, of which about 2,000 (36%) were called active. Roughly 18% stayed inconclusive and do not appear here. Cut-off read from the data, not from the text of the source: active = normalized growth mostly below about 0.91 (no sharp cut-off); inconclusive = no clear call, values can overlap the other calls; inactive = mostly above about 0.92. Some of the results follow.

Assay: chemical genetic growth profiling, strain panel (AID 1159580);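 note: tested at 20 µM; growth read once vehicle control cultures reached saturation at 30 °C; 1 = growth at the plate median or of vehicle wells; lower values mean less growth of the strain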
Settings: growth OD
[1] = S. cerevisiae deletion strains, locus YAL013W, strain DEP1, active compounds read low
[2] = S. cerevisiae deletion strains, locus YBR229C, strain ROT2, active compounds read low
[3] = S. cerevisiae deletion strains, locus YDL101C, strain DUN1, active compounds read low
[4] = S. cerevisiae deletion strains, locus YDR150W, strain NUM1, active compounds read low
[5] = S. cerevisiae deletion strains, locus YEL061C, strain CIN8, active compounds read low
[6] = S. cerevisiae deletion strains, locus YGR078C, strain PAC10, active compounds read low
[7] = S. cerevisiae deletion strains, locus YHR030C, strain SLT2, active compounds read low
[8] = S. cerevisiae deletion strains, locus YHR087W, strain rtc3, active compounds read low
[9] = S. cerevisiae deletion strains, locus YJL187C, strain SWE1, active compounds read low
[10] = S. cerevisiae deletion strains, locus YJR043C, strain POL32, active compounds read low
[11] = S. cerevisiae deletion strains, locus YJR075W, strain HOC1, active compounds read low
[12] = S. cerevisiae deletion strains, locus YLR039C, strain RIC1, active compounds read low
[13] = S. cerevisiae deletion strains, locus YLR058C, strain SHM2 (second series), active compounds read low
[14] = S. cerevisiae deletion strains, locus YLR085C, strain ARP6, active compounds read low
[15] = S. cerevisiae deletion strains, locus YLR262C, strain YPT6, active compounds read low
[16] = S. cerevisiae deletion strains, locus YML094W, strain GIM5, active compounds read low
[17] = S. cerevisiae deletion strains, locus YMR219W, strain ESC1, active compounds read low
[18] = S. cerevisiae deletion strains, locus YMR263W, strain SAP30, active compounds read low
[19] = S. cerevisiae deletion strains, locus YMR307W, strain GAS1, active compounds read low
[20] = S. cerevisiae deletion strains, locus YNL153C, strain GIM3, active compounds read low
[21] = S. cerevisiae deletion strains, locus YNL298W, strain CLA4 (second series), active compounds read low
[22] = S. cerevisiae deletion strains, locus YNL322C, strain KRE1, active compounds read low
[23] = S. cerevisiae deletion strains, locus YNR030W, strain Alg12, active compounds read low
[24] = S. cerevisiae deletion strains, locus YPL055C, strain LGE1, active compounds read low
[25] = S. cerevisiae deletion strains, locus YPL241C, strain CIN2, active compounds read low
[26] = S. cerevisiae deletion strains, locus YPR135W, strain CTF4, active compounds read low

Measured: normalized growth

CCOC(=O)C(O)(c1ccc(N)c(C)c1)C(F)(F)F (configuration not stated)
inactive: [1] 0.995 | [2] 1 | [3] 0.996 | [4] 0.928 | [5] 0.988 | [6] 0.992 | [7] 0.953 | [8] 1.02 | [9] 1 | [10] 0.925 | [11] 0.991 | [12] 0.988 | [13] 1.01 | [14] 0.996 | [15] 1.02 | [16] 0.991 | [17] 0.982 | [18] 0.999 | [19] 0.946 | S. cerevisiae deletion strains, locus YNL128W, strain TEP1, active compounds read low 1.01 | [20] 0.993 | [21] 1 | [22] 1 | [23] 1.01 | [24] 0.935 | [25] 0.996 | [26] 0.982 | S. cerevisiae strains, strain wild type, active compounds read low 0.981

CCc1cccc(C)c1NC(=O)CC(C)(C)CC(=O)O
inactive: [1] 0.988 | [2] 0.994 | [3] 1.02 | [4] 0.981 | [5] 0.992 | [6] 0.99 | S. cerevisiae deletion strains, locus YGR229C, strain SMI1, active compounds read low 0.992 | [7] 0.989 | [8] 1.01 | [9] 0.996 | [10] 0.995 | [11] 1.01 | S. cerevisiae deletion strains, locus YKL190W, strain CNB1, active compounds read low 0.987 | [12] 1.03 | [13] 0.996 | [14] 0.966 | [15] 1.02 | [16] 1.06 | [17] 0.996 | [18] 0.967 | [19] 0.983 | [20] 1.01 | [21] 1.01 | [22] 0.992 | [23] 1 | [24] 1.02 | [25] 1.01 | [26] 1.06

FC(F)(F)c1cc(NC(=S)SCCSC(=S)Nc2cc(C(F)(F)F)cc(C(F)(F)F)c2)cc(C(F)(F)F)c1
inactive: S. cerevisiae deletion strains, locus YAR019C, strain CDC15, active compounds read low 0.993 | S. cerevisiae deletion strains, locus YBL105C, strain PKC1, active compounds read low 0.989 | S. cerevisiae deletion strains, locus YBR135W, strain CKS1, active compounds read low 1 | S. cerevisiae deletion strains, locus YBR136W, strain MEC1, active compounds read low 0.986 | S. cerevisiae deletion strains, locus YBR160W, strain CDC28, active compounds read low 0.997 | S. cerevisiae deletion strains, locus YDL017W, strain CDC7, active compounds read low 0.991 | S. cerevisiae deletion strains, locus YDL028C, strain MPS1, active compounds read low 0.991 | [3] 1 | S. cerevisiae deletion strains, locus YDL108W, strain KIN28, active compounds read low 0.99 | S. cerevisiae deletion strains, locus YDL132W, strain cdc53, active compounds read low 0.988 | S. cerevisiae deletion strains, locus YDL214C, strain PRR2, active compounds read low 0.889 | S. cerevisiae deletion strains, locus YDR052C, strain DBF4, active compounds read low 1 | S. cerevisiae deletion strains, locus YDR054C, strain cdc34, active compounds read low 0.994 | S. cerevisiae deletion strains, locus YDR226W, strain ADK1, active compounds read low 0.994 | S. cerevisiae deletion strains, locus YDR477W, strain SNF1, active compounds read low 0.951 | S. cerevisiae deletion strains, locus YER123W, strain YCK3, active compounds read low 0.949 | S. cerevisiae deletion strains, locus YER133W, strain GLC7, active compounds read low 0.911 | S. cerevisiae deletion strains, locus YFL009W, strain cdc4, active compounds read low 1 | S. cerevisiae deletion strains, locus YFL029C, strain CAK1, active compounds read low 0.994 | S. cerevisiae deletion strains, locus YFR003C, strain YPI1, active compounds read low 0.993 | S. cerevisiae deletion strains, locus YFR019W, strain FAB1, active compounds read low 1.01 | S. cerevisiae deletion strains, locus YFR028C, strain CDC14, active compounds read low 0.993 | S. cerevisiae deletion strains, locus YGR040W, strain KSS1, active compounds read low 0.951 | S. cerevisiae deletion strains, locus YGR052W, strain FMP48, active compounds read low 1.04 | S. cerevisiae deletion strains, locus YGR092W, strain DBF2, active compounds read low 0.993 | [7] 0.984 | S. cerevisiae deletion strains, locus YHR079C, strain IRE1, active compounds read low 1.04 | S. cerevisiae deletion strains, locus YHR082C, strain KSP1, active compounds read low 1.03 | S. cerevisiae deletion strains, locus YHR205W, strain SCH9, active compounds read low 0.983 | S. cerevisiae deletion strains, locus YIL147C, strain SLN1, active compounds read low 0.97 | S. cerevisiae deletion strains, locus YJL095W, strain BCK1, active compounds read low 1.08 | S. cerevisiae deletion strains, locus YJL128C, strain PBS2, active compounds read low 0.954 | S. cerevisiae deletion strains, locus YJL157C, strain FAR1, active compounds read low 0.884 | S. cerevisiae deletion strains, locus YJR016C, strain ILV3, active compounds read low 0.995 | S. cerevisiae deletion strains, locus YJR066W, strain TOR1 (second series), active compounds read low 0.94 | S. cerevisiae deletion strains, locus YJR066W, strain TOR1, active compounds read low 1.09 | S. cerevisiae deletion strains, locus YKL048C, strain ELM1, active compounds read low 0.971 | S. cerevisiae deletion strains, locus YKL067W, strain YNK1, active compounds read low 0.862 | S. cerevisiae deletion strains, locus YKL101W, strain HSL1, active compounds read low 0.968 | S. cerevisiae deletion strains, locus YKL193C, strain SDS22, active compounds read low 0.992 | S. cerevisiae deletion strains, locus YKL203C, strain TOR2, active compounds read low 1.06 | S. cerevisiae deletion strains, locus YLR113W, strain HOG1, active compounds read low 0.869 | S. cerevisiae deletion strains, locus YLR133W, strain CKI1, active compounds read low 0.972 | S. cerevisiae deletion strains, locus YLR403W, strain SFP1, active compounds read low 0.982 | S. cerevisiae deletion strains, locus YML070W, strain DAK1, active compounds read low 0.908 | S. cerevisiae deletion strains, locus YMR001C, strain CDC5, active compounds read low 0.997 | S. cerevisiae deletion strains, locus YMR205C, strain PFK2 (second series), active compounds read low 0.988 | S. cerevisiae deletion strains, locus YMR277W, strain FCP1, active compounds read low 0.986 | S. cerevisiae deletion strains, locus YNL006W, strain LST8, active compounds read low 0.996 | S. cerevisiae deletion strains, locus YNL020C, strain ARK1, active compounds read low 0.973 | S. cerevisiae deletion strains, locus YNL161W, strain CBK1, active compounds read low 0.998 | S. cerevisiae deletion strains, locus YNL183C, strain NPR1, active compounds read low 1.03 | S. cerevisiae deletion strains, locus YNL207W, strain RIO2, active compounds read low 0.987 | S. cerevisiae deletion strains, locus YNL222W, strain SSU72, active compounds read low 0.989 | S. cerevisiae deletion strains, locus YNL307C, strain MCK1 (second series), active compounds read low 0.984 | S. cerevisiae deletion strains, locus YOL078W, strain AVO1, active compounds read low 0.992 | S. cerevisiae deletion strains, locus YOL136C, strain PFK27, active compounds read low 0.933 | S. cerevisiae deletion strains, locus YOR061W, strain CKA2, active compounds read low 0.994 | S. cerevisiae deletion strains, locus YOR119C, strain RIO1, active compounds read low 1.02 | S. cerevisiae deletion strains, locus YOR231W, strain MKK1, active compounds read low 1.03 | S. cerevisiae deletion strains, locus YOR329C, strain SCD5, active compounds read low 0.996 | S. cerevisiae deletion strains, locus YPL031C, strain PHO85, active compounds read low 0.963 | S. cerevisiae deletion strains, locus YPL153C, strain RAD53, active compounds read low 0.946 | S. cerevisiae deletion strains, locus YPL204W, strain HRR25, active compounds read low 0.932 | S. cerevisiae deletion strains, locus YPL209C, strain IPL1, active compounds read low 0.992 | S. cerevisiae deletion strains, locus YPL256C, strain CLN2, active compounds read low 0.926 | S. cerevisiae deletion strains, locus YPR025C, strain CCL1, active compounds read low 0.999 | S. cerevisiae deletion strains, locus YPR106W, strain ISR1, active compounds read low 0.998 | S. cerevisiae deletion strains, locus YPR111W, strain DBF20, active compounds read low 0.988 | S. cerevisiae deletion strains, strain NNK1, active compounds read low 0.986 | S. cerevisiae deletion strains, strain TSCII, active compounds read low 0.993
